# Reference: the supplement of paper PMC8387472
# Where a name gives a salt, the structure may show the parent alone. ± gives the standard deviation of the averaged measurements.
# What was measured:
# [1] = tested on: 24.0 GACCACAGCCCCCAGCAGGGGAGGCCCCCAGCAGGGGAGGCCCACACCTGCCCCAGCACCT; assay: fraction of edited reads among all mapped reads; higher = more Cas9 editing; conditions: mESC; 2uM; 72 h treatment, harvest day 5
# [2] = tested on: 6.0 (DMSO control at this site: 1-bp insertion 0.296, MH deletion 0.491, edited 0.076) ACGATTGGCCCCCACAAAGCGGACCAGCCAGCGTGCTAGGGAATAAGGCCAACTTGCACCC; assay: as above; conditions: mESC; 2uM; 72 h treatment, harvest day 5
# [3] = tested on: 24.0 GACCACAGCCCCCAGCAGGGGAGGCCCCCAGCAGGGGAGGCCCACACCTGCCCCAGCACCT; assay: fraction of microhomology deletions among edited reads; higher = more MH deletions; conditions: mESC; 2uM; 72 h treatment, harvest day 5
# [4] = tested on: 6.0 (DMSO control at this site: 1-bp insertion 0.296, MH deletion 0.491, edited 0.076) ACGATTGGCCCCCACAAAGCGGACCAGCCAGCGTGCTAGGGAATAAGGCCAACTTGCACCC; assay: as above; conditions: mESC; 2uM; 72 h treatment, harvest day 5
# [5] = tested on: 24.0 GACCACAGCCCCCAGCAGGGGAGGCCCCCAGCAGGGGAGGCCCACACCTGCCCCAGCACCT; assay: fraction of 1-bp insertions among edited reads; higher = more 1-bp insertion outcomes; conditions: mESC; 2uM; 72 h treatment, harvest day 5
# [6] = tested on: 6.0 (DMSO control at this site: 1-bp insertion 0.296, MH deletion 0.491, edited 0.076) ACGATTGGCCCCCACAAAGCGGACCAGCCAGCGTGCTAGGGAATAAGGCCAACTTGCACCC; assay: as above; conditions: mESC; 2uM; 72 h treatment, harvest day 5
# [7] = tested on: mESC LDLR-Dup GFP reporter (SpCas9 MH-deletion repair); assay: fraction of GFP+ cells relative to DMSO control (fold change); higher = more MH-deletion repair to in-frame LDLR (or more editing); conditions: 2 µM; 7 days post-transfection
smiles,measurement,setting,value
CC(=O)O/N=C1\C(=O)N(Cc2cc(Cl)ccc2Cl)c2ccc(Cl)cc21,fraction of edited reads among all mapped reads,[1],0.0521
same,fraction of edited reads among all mapped reads,[2],0.0813
same,fraction of microhomology deletions among edited reads,[3],0.696
same,fraction of microhomology deletions among edited reads,[4],0.51
same,fraction of 1-bp insertions among edited reads,[5],0.0444
same,fraction of 1-bp insertions among edited reads,[6],0.256
same,fraction of GFP+ cells,[7],1.21 ± 0.075
O=C1Cc2c([nH]c3ccc(Br)cc23)-c2ccccc2N1 [Kenpaullone],fraction of edited reads among all mapped reads,[2],0.165
same,fraction of microhomology deletions among edited reads,[4],0.526
same,fraction of 1-bp insertions among edited reads,[6],0.274
same,fraction of GFP+ cells,[7],1.53 ± 0.057
C[C@@H]1CN(CC(=O)Nc2ccc3c(c2)Cc2cccc(-c4cc(=O)cc(N5CCOCC5)o4)c2S3)C[C@H](C)O1,fraction of edited reads among all mapped reads,[2],0.0449
same,fraction of microhomology deletions among edited reads,[4],0.331
same,fraction of 1-bp insertions among edited reads,[6],0.475
same,fraction of GFP+ cells,[7],0.516 ± 0.11
NC(=O)c1ccc2nc(-c3ccc(Oc4ccc(Cl)cc4)cc3)[nH]c2c1 [Chk 2 inhibitor II (BML-277)],fraction of edited reads among all mapped reads,[2],0.092
same,fraction of microhomology deletions among edited reads,[4],0.515
same,fraction of 1-bp insertions among edited reads,[6],0.278
same,fraction of GFP+ cells,[7],0.961 ± 0.26
CCn1cc(C(=O)O)c(=O)c2ccc(C)nc21 [Nalidixic acid],fraction of GFP+ cells,[7],1.08 ± 0.015
NS(=O)(=O)C#Cc1ccccc1,fraction of GFP+ cells,[7],1.11 ± 0.052
COc1ccccc1-c1cc(Nc2cccc(CS(N)(=O)=O)c2)ncn1,fraction of edited reads among all mapped reads,[2],0.0957
same,fraction of microhomology deletions among edited reads,[4],0.494
same,fraction of 1-bp insertions among edited reads,[6],0.281
same,fraction of GFP+ cells,[7],1.17 ± 0.072
S=c1[nH]cnc2nc[nH]c12 [Mercaptopurine (6-MP)],fraction of edited reads among all mapped reads,[2],0.0919
same,fraction of microhomology deletions among edited reads,[4],0.519
same,fraction of 1-bp insertions among edited reads,[6],0.285
same,fraction of GFP+ cells,[7],2.22 ± 1.1
NC(=O)C1CCCc2c1[nH]c1ccc(Cl)cc21 (stereo not drawn) [Selisistat (EX 527)],fraction of GFP+ cells,[7],1.18 ± 0.47
CN(CCOc1ccc(CC2SC(=O)NC2=O)cc1)c1ccccn1 (stereo not drawn) [Rosiglitazone maleate],fraction of GFP+ cells,[7],1.52 ± 0.23
O=C(O)[C@]1(Cc2cccc(Nc3nccs3)n2)CC[C@@H](Oc2cccc(Cl)c2F)CC1,fraction of GFP+ cells,[7],1.82 ± 0.2
Cc1nc(N)sc1-c1ccnc(Nc2ccc(N3CCOCC3)cc2)n1,fraction of GFP+ cells,[7],0.334 ± 0.28
Nc1ncnc2c1ncn2[C@@H]1O[C@H](CO)[C@@H](O)[C@H]1O [Adenosine],fraction of GFP+ cells,[7],1.04 ± 0.13
NC(=O)NO [Hydroxyurea],fraction of GFP+ cells,[7],0.829 ± 0.24
CC(C)(C)OC(=O)Nc1ccc(-c2cc(C(=O)NCCCCCCC(=O)NO)no2)cc1,fraction of GFP+ cells,[7],0.902 ± 0.059
C=C1C(=O)O[C@@H]2/C=C(\C)CC/C=C(\C)CC[C@@H]12 [Costunolide],fraction of GFP+ cells,[7],1.22 ± 0.2
CC(NC(=O)c1ccccc1/N=C/c1c(O)ccc2ccccc12)c1ccccc1 (stereo not drawn) [Sirtinol],fraction of GFP+ cells,[7],1.45 ± 0.24
Cc1ccc(C)c(OCCCC(C)(C)C(=O)O)c1 [Gemfibrozil],fraction of GFP+ cells,[7],1.46 ± 0.29
Nc1nc(=O)c2c([nH]1)NC[C@H](CNc1ccc(C(=O)N[C@@H](CCC(=O)O)C(=O)O)cc1)N2C=O [Calcium Levofolinate],fraction of GFP+ cells,[7],1.1 ± 0.47
CNNCc1ccc(C(=O)NC(C)C)cc1 [Procarbazine HCl],fraction of GFP+ cells,[7],1.04 ± 0.053
O=C(NCCN1CCOCC1)Nc1ccc(C(=O)/C=C/c2cccc(N3CCOCC3)n2)cc1,fraction of GFP+ cells,[7],1.18 ± 0.16
COc1ccc(CCNCc2ccc(OCc3ccc(Cl)nc3)c(OC)c2)cc1OC,fraction of GFP+ cells,[7],1.56 ± 0.28
Nc1nc(F)nc2c1ncn2[C@@H]1O[C@H](COP(=O)(O)O)[C@@H](O)[C@@H]1O [Fludarabine Phosphate],fraction of GFP+ cells,[7],0.855 ± 0.23
O=C(CCCCCCC(=O)Nc1ccc([C@H]2O[C@@H](CSc3nc(-c4ccccc4)c(-c4ccccc4)o3)C[C@@H](c3ccc(CO)cc3)O2)cc1)NO [Tubacin],fraction of GFP+ cells,[7],0.972 ± 0.16
C=CCc1ccc(O)c(-c2cc(CC=C)ccc2O)c1 [Magnolol],fraction of GFP+ cells,[7],0.713 ± 0.084
C=C(C)[C@@H]1CC[C@]2(C(=O)O)CC[C@]3(C)[C@H](CC[C@@H]4[C@@]5(C)CC[C@H](O)C(C)(C)[C@@H]5CC[C@]43C)[C@@H]12 [Betulinic acid],fraction of GFP+ cells,[7],0.997 ± 0.13
CCCCCCCCCC(=O)N[C@@H](Cc1c[nH]c2ccccc12)C(=O)N[C@H](CC(N)=O)C(=O)N[C@@H](CC(=O)O)C(=O)N[C@@H]1C(=O)NCC(=O)N[C@@H](CCCN)C(=O)N[C@@H](CC(=O)O)C(=O)N[C@H](C)C(=O)N[C@@H](CC(=O)O)C(=O)NCC(=O)N[C@H](CO)C(=O)N[C@@H]([C@H](C)CC(=O)O)C(=O)N[C@@H](CC(=O)c2ccccc2N)C(=O)O[C@@H]1C [Daptomycin],fraction of GFP+ cells,[7],1.25 ± 0.27
CSc1nc2cc(Cl)c(Oc3cccc(Cl)c3Cl)cc2[nH]1 [Triclabendazole],fraction of GFP+ cells,[7],1.67 ± 0.26
C[C@]1(c2nc3c(C(N)=O)cccc3[nH]2)CCCN1 [Veliparib (ABT-888)],fraction of GFP+ cells,[7],0.657 ± 0.19
O=P(O)(O)C(O)(Cn1ccnc1)P(=O)(O)O [Zoledronic Acid Monohydrate],fraction of GFP+ cells,[7],1.07 ± 0.25
CC(C)(O)[C@@H]1CC[C@](C)([C@H]2[C@@H](O)C[C@@]3(C)[C@@H]4C[C@H](O)[C@H]5C(C)(C)[C@@H](O)CC[C@@]56C[C@@]46CC[C@]23C)O1 [Cycloastragenol],fraction of GFP+ cells,[7],0.966 ± 0.08
CC(C)(O)C1CCC(C)(C2C(O)CC3(C)C4CC(O)C5C(C)(C)C(O)CCC56CC46CCC23C)O1 (stereo not drawn) [Cyclogalegenol],fraction of GFP+ cells,[7],0.875 ± 0.24
Cn1cc(/C=C/C(=O)c2cccc(F)c2)cc1/C=C/C(=O)NO,fraction of GFP+ cells,[7],0.876 ± 0.1
COc1nc(OCc2cccc(-c3ccccc3)c2C)ccc1CNCCNC(C)=O [bms202 (PD-1/PD-L1 inhibitor 2],fraction of GFP+ cells,[7],1.04 ± 0.3
CCc1nc(N)nc(N)c1-c1ccc(Cl)cc1 [Pyrimethamine],fraction of GFP+ cells,[7],1.5 ± 1.2
O=C(CCCCCCNC(=O)c1cnc(N(c2ccccc2)c2ccccc2)nc1)NO [Ricolinostat (ACY-1215)],fraction of GFP+ cells,[7],0.968 ± 0.11
N#Cc1cnc(Nc2cc(NC[C@H]3CNCCO3)c(C(F)(F)F)cn2)cn1,fraction of GFP+ cells,[7],1.18 ± 0.1
CN(CCOc1ccc(CC2SC(=O)NC2=O)cc1)c1ccccn1 (stereo not drawn) [Rosiglitazone],fraction of GFP+ cells,[7],1.48 ± 0.26
CO[C@@H]1[C@@H](OC(N)=O)[C@@H](O)[C@H](Oc2ccc3c(O)c(NC(=O)c4ccc(O)c(CC=C(C)C)c4)c(=O)oc3c2C)OC1(C)C [Novobiocin Sodium],fraction of GFP+ cells,[7],1.09 ± 0.072
CC(C)NC(=O)COc1cccc(-c2nc(Nc3ccc4[nH]ncc4c3)c3ccccc3n2)c1,fraction of GFP+ cells,[7],1.21 ± 1.4
COc1ccc(S(=O)(=O)NCc2ccc(C(=O)NCCc3ccc(Cl)cn3)cc2)cc1,fraction of GFP+ cells,[7],0.936 ± 0.16
CO[C@H]1/C=C/O[C@@]2(C)Oc3c(C)c(O)c4c(O)c(c5c(nc6cc(C)ccn65)c4c3C2=O)NC(=O)/C(C)=C\C=C\[C@H](C)[C@H](O)[C@@H](C)[C@@H](O)[C@@H](C)[C@H](OC(C)=O)[C@@H]1C [Rifaximin],fraction of GFP+ cells,[7],0.938 ± 0.38
COc1c2ccoc2cc2oc(=O)ccc12 [Bergapten],fraction of GFP+ cells,[7],0.969 ± 0.32
Cn1nnc2c(C(N)=O)ncn2c1=O [Temozolomide],fraction of GFP+ cells,[7],0.998 ± 0.33
C=CC(=O)N1C/C(=C\c2ccc([N+](=O)[O-])cc2)C(=O)/C(=C/c2ccc([N+](=O)[O-])cc2)C1,fraction of GFP+ cells,[7],0.723 ± 0.13
Cn1cc(-c2ccc3c(c2)CCN3C(=O)Cc2cccc(C(F)(F)F)c2)c2c(N)ncnc21,fraction of GFP+ cells,[7],0.644 ± 0.25
O=c1ccc2cc3ccoc3cc2o1 [Psoralen],fraction of GFP+ cells,[7],1.11 ± 0.41
